Source: PubChem BioAssay
D1 agonist – human D1 receptor agonism. P21728. HEK293 T-REx D1 cells, calcium flux, agonist mode. activation, % at 2 µM. 360,000 tested, 1% active. AID 504660
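Agonism was scored from calcium flux recorded over 180 s (1 read/s) after pintool compound addition, following a 10-cycle baseline. Cells were inducible force-coupled HEK293 TREx D1, plated overnight at 30 C and loaded with no-wash calcium dye.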
D1 PAM – human D1 dopamine receptor positive modulation; P21728; HEK293 TREx D1 cells, calcium flux, dopamine EC20 potentiation; potentiation, % at 10 µM; 360,000 tested, 0.036% active; AID 504651; in the data active = potentiation above about 30%
TRHR PAM – allosteric enhancers of human TRH receptor; P34981; TRHR cells, fluo-8 calcium fluorescence, EC20 TRH enhancement; enhancement, % at 2 µM; 360,000 tested, 0.66% active; in the data active = enhancement above about 30%
Target sequence (P34981 whole entry, looked up): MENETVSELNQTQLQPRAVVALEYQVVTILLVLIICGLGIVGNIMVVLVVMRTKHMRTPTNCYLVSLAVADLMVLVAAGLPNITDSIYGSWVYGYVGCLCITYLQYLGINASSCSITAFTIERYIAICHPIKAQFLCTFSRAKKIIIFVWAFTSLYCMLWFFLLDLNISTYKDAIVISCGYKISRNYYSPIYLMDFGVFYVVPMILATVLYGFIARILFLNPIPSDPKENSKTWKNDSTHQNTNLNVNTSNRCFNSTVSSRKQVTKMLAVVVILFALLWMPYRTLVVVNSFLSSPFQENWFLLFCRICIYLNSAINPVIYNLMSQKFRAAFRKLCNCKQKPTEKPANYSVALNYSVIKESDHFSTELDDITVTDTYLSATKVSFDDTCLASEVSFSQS
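TRHR-expressing cells loaded with fluo-8 calcium dye were read kinetically (ex 480/em 530) during compound addition, then stimulated with an EC20 of TRH (10 nM final). Enhancement of the Gq-mediated intracellular calcium response was scored.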
D1 antagonist – blocks dopamine activation of the human D1 receptor; HEK293 TREx D1 cells, calcium flux, dopamine EC80; hits give low values; P21728; AID 504652; activity change, negative = inhibition, % at 10 µM; 360,000 tested, 3.2% active; in the data active = activity change below about -30%
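Compound effects on dopamine-evoked calcium signalling were measured in tetracycline-induced HEK293 Trex D1 cells. Dopamine at EC80 followed a 180 s compound pre-read, and fluorescence was tracked kinetically for 180 s more.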
TRHR ag – TRH receptor (human) agonism; P34981; activation, % at 2 µM; TRHR cells, calcium flux fluo-8, FDSS agonist mode; 360,000 tested, 0.18% active
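Agonist-mode FDSS calcium read (Ex 480/Em 530, 1 s cycles) in 1536-well TRHR cells with fluo-8 dye, after 10-cycle baseline and 23 nL compound addition; TRH at EC20 (10 nM final) added afterwards for the enhancer phase.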
A number is an active result; – = inactive; · = no result shown; ! = not active in a repeat. Sampled rows, rich in hits. Any-hit rate of the full collection: about 4.7%. Rule as the data show it, unless noted: active = activation above about 30%; inactive = the rest.

SMILES	D1 agonist	D1 PAM	TRHR PAM	D1 antagonist	TRHR ag
Cc1cc(NC(=O)c2ccc3c(c2)N(Cc2cccc(Cl)c2)C(=O)c2ccccc2S3=O)ccc1Br (stereo not given)	–	–	–	–	–
CC(CCN1CCN(c2ccccn2)CC1)c1ccccc1 (stereo not given)	–	–	–	–	–
CN(CC(=O)Nc1ccc(N2CCOCC2)cc1)C(=O)CCCOc1ccc(Cl)cc1Cl	–	–	40.4	–	–
COc1cccc(CNC(=O)Cc2c(C)c3c(cc(C)c4c(C)coc43)oc2=O)c1	–	–	–	–	–
CN(c1ccc(C(=O)N2CCCCCC2)cc1)S(=O)(=O)c1ccc(Cl)cc1	–	–	–	-38.5	–
O=C(c1ccc(-c2ccccc2)cc1)C1CCCN(C(=O)Cn2cncn2)C1 (stereo not given)	–	–	–	–	–
CC(OC(=O)C(C)N1C(=O)C2C3C=CC(C4CC34)C2C1=O)C(=O)c1ccccc1 (stereo not given)	–	–	–	-38.4	–
CCCCOc1ccccc1Cn1c(=O)oc2ccccc21	–	–	–	–	–
CCN(CCNc1ccc(Cl)cc1[N+](=O)[O-])C(=O)c1cc([N+](=O)[O-])c(N(C)C)cc1OC	–	–	–	-79.9	–
COc1ccc(OC)c(NC(=S)N2CCCC2)c1	–	–	–	–	–
COc1ccc(N2CCN(C(=O)c3nc(-c4ccc(Cl)cc4)n4c3CCCCC4)CC2)cc1	–	–	–	–	–
CC(C)C(=O)OCc1cc(=O)n2nc(C3CCCCC3)sc2n1	–	–	–	–	–
Nc1sc(-c2ccccc2)n[n+]1Cc1cccc2cccnc12	–	–	–	-43	–
c1ccc(Nc2ccnc(Nc3ccccc3)n2)cc1	–	–	–	-34	–
CCCS(=O)(=O)N1CCC(C(=O)NCCOC)CC1	–	–	–	–	–
CCOC(=O)/C=C1\NC(C)(C)Cc2cc(OC)c(O)cc21	–	–	–	–	–
O=C(NNC(=S)NC(=O)c1ccccc1)c1cccc([N+](=O)[O-])c1	–	–	–	–	–
COC(=O)c1[nH]c2cccc(OC)c2c1NC(=O)CCN1CCN(c2ccccc2F)CC1	–	–	–	-56.7	–
O=C(CN1CCN(C(=O)c2cccc(S(=O)(=O)N3CCCC3)c2)CC1)Nc1cccc(F)c1	–	–	–	-33	–
CCCN(CCC)c1nn2c(=O)c(C(=O)NCc3cccc(OC)c3)cnc2s1	–	–	–	–	–
CC1C(=O)N2CCCc3cc(NC(=O)C(=O)NCCc4ccccc4)cc1c32 (stereo not given)	–	–	–	-35	–
CCN(CC(=O)NCc1ccc(F)cc1)C(=O)c1ccc(C)o1	–	–	32.3	–	–
Cc1cccc(N2CCN(C(=O)c3cccc(N4C(=O)C5C6C=CC(C6)C5C4=O)c3)CC2C)c1 (stereo not given)	–	–	–	-35	–
Cc1c(C(=O)OC2CCCC2)[nH]c2c1C(=O)CC(c1ccc(C(C)(C)C)cc1)C2 (stereo not given)	–	–	–	-31	–
Cc1cc(C(=O)N/N=C/c2c(C)[nH]c3ccccc23)n[nH]1	–	–	–	–	–
SMILES	D1 agonist	D1 PAM	TRHR PAM	D1 antagonist	TRHR ag
CC(C)Cn1cnc2sc3c(c2c1=N)CCCC3	–	–	–	–	–
CCN(C(=O)c1cc2c(=O)oc3ccccc3c2s1)c1ccccc1F	–	–	–	–	–
N#Cc1c(SCC(=O)Nc2ccccc2C(F)(F)F)sc2c(O)cc(=O)[nH]c12	–	–	–	-33	–
Cc1cccc(NC(=O)c2nc[nH]c2C(=O)N[C@@H](C)C(=O)OCc2ccccc2)c1	–	–	–	-33	–
Cc1cccc(OCc2nc(CC(=O)Nc3ccc(C)c(C)c3)cs2)c1	–	–	–	–	–
CC1=C(c2ccc(C(C)C)cc2)S(=O)(=O)N=C1N1CCC(C(=O)NCc2ccccc2)CC1	–	–	–	–	–
CCN(CC)CCCNC(=O)c1sc2nc3n(c(=O)c2c1C)CCCCC3	–	–	–	–	–
Cc1nc2cccnc2n1C1CCN(S(=O)(=O)c2ccc(C(C)C)cc2)CC1	38.6	–	–	–	–
Cc1ccc(C)c2c1c1ccccc1n2C	–	–	31	–	–
CCOC(=O)C1=C(CN2CC(C)CC(C)C2)NC(=O)NC1c1ccc2c(c1)OCO2 (stereo not given)	31	–	–	–	–
COc1ccc(NC(=O)c2sc3nc4c(c(-c5ccc(OC)cc5)c3c2N)C(=O)CC(C)(C)C4)cc1	–	–	–	-36	–
COc1ccc(-n2cc(CNC3CCC(O)CC3)c(-c3cccc(F)c3)n2)cc1 (stereo not given)	36	–	–	–	–
Cc1noc(C)c1S(=O)(=O)N1CCN(c2ccc(Cl)cc2)CC1	–	–	–	–	–
O=C(c1ccc(Cl)cc1)c1c[nH]c(C(=O)NNc2cccc(Cl)n2)c1	–	–	–	-31	–
Cc1cccc(OCCCCn2c(CO)nc3ccccc32)c1	–	–	–	-37.6	–
CCc1ccc(NC(=O)C2CCN(S(=O)(=O)c3cccc(-c4noc(C)n4)c3)CC2)cc1	–	–	–	–	–
COc1cccc(N2CCN(S(=O)(=O)c3ccc(-c4cc(C(F)(F)F)on4)s3)CC2)c1	–	–	–	–	–
COc1cccc(CC(=O)N2CCN(c3ccccc3[N+](=O)[O-])CC2)c1	–	–	–	-39.8	–
CC(=O)N/C(=C/c1ccc(OS(=O)(=O)c2ccc(C)cc2)cc1)C(=O)NCCCO	–	–	–	–	–
C[C@H](NC(=O)c1nc[nH]c1C(=O)NCCCCCNC(=O)OC(C)(C)C)C(=O)OCc1ccccc1	–	–	–	-39	–
Cc1ccc(Cl)cc1NC(=O)c1cc2ccccc2cc1O	–	–	–	-45.4	–
O=C(NCC1CCCO1)C1CC(c2ccc(Cl)c(Cl)c2)=NO1 (stereo not given)	–	–	–	-32.2	–
Cc1cccc(-c2noc(C3CC(=O)N(c4ccc5c(c4)OCCO5)C3)n2)c1 (stereo not given)	–	–	–	–	–
C[C@@H]1C(=O)O[C@H]2CC34[C@H]5C[C@@H](C(C)(C)C)[C@]36[C@@H](OC(=O)[C@@H]6O)O[C@@]4(C(=O)O5)[C@]21O (stereo not given in full)	–	–	–	–	–
O=C1NC(=Nc2ccccc2)S/C1=C\C=C\c1ccco1	–	–	–	–	–
CCCCN(C)C(=O)c1ccc2c(c1)N(Cc1cccc(F)c1)C(=O)c1ccccc1S2	–	–	–	–	–
CCOC(=O)c1cc(S(=O)(=O)Nc2ccccc2OCC)[nH]n1	–	–	–	–	–
Cc1ccc(NS(=O)(=O)c2ccc3c(c2)CCN3C(=O)CCC(=O)O)cc1Cl	39.6	–	–	–	–
Cc1ccc(S(=O)(=O)Nc2cc(C)on2)cc1	–	–	–	–	–
